Assay results: PubChem BioAssay (NCATS)
Results filed as inconclusive are left out. Active and inactive are the calls of the source. Calls come from the whole dose curve; as a rule, active = well fitted activation curve with a large enough effect in the repeat runs; inconclusive = weak or mixed curves; inactive = flat fitted curve, though single readings scatter.

Test: qHTS assay for small molecule agonists of the antioxidant response element (ARE) signaling pathway measured by Nrf2-dependant transcriptional activity (AID 720636); note: % of control where 0% means no effect
Conditions: ARE-luc HepG2, Nrf2 luciferase reporter, 16 h; series mostly up to 92.4 µM; activation: at the top concentration
Description: National Center for Advancing Translational Sciences [NCATS] NIH Chemical Genomics Center [NCGC] U.S. Environmental Protection Agency [EPA] National Institutes of Environmental Health Sciences [NIEHS] National Toxicology Program [NTP] Assay Overview: The antioxidant response element (ARE) signaling pathway plays an important role in the cellular anti-oxidant defense. Exposure to stressors which are exogenous like ionizing radiations, chemicals, U-V light, and endogenous like cell signaling, metabolic processes or inflammation, reactive oxygen species (ROS), can induce oxidative stress in the cells. Oxidative stress has been implicated in the pathogenesis of a variety of diseases ranging from cancer to neurodegeneration. ARE-luc HepG2 cell line (Simmons et al., Current Chemical Genomics, 5:1-12, 2011) has been used for identifying the chemicals that induce oxidative stress. The cell line has an Nrf2-responsive luciferase reporter gene that has been engineered to measure Nrf2-dependant transcriptional activity.
Assay Protocol Summary: For measuring ARE induction; 2,000 ARE-luc HepG2 cells in 5 uL of assay medium containing 1% dialyzed FBS per well were dispensed into white wall/solid bottom 1536-well plates using a Flying Reagent Dispenser (FRD) (Aurora Discovery). The assay plates were incubated for 6 hr at 37 C to allow cell attachment to the well bottom, followed by the transfer of 23 nL compound or DMSO vehicle by a pin tool (Kalypsys). The plates were incubated for 16 hr at 37 C and 5% CO2, followed by the addition of 5 uL of ONE-GloTM luciferase reagent (Promega) into each well using FRD. After 30 min room temperature incubation, plates were read on a ViewLux plate reader (PerkinElmer).

Row | SMILES | outcome | activation
1 | CC(O)CO (stereo not drawn) | inactive | 
2 | O=C(O)CN(CCN(CC(=O)O)CC(=O)O)CC(=O)O | inactive | 
3 | CCCCC/C=C\C/C=C\CCCCCCCC(=O)O | inactive | 
4 | CC1(C)C(C=C(Cl)Cl)C1C(=O)OCc1cccc(Oc2ccccc2)c1 (stereo not drawn) | inactive | 
5 | CC1=CCC(C(C)(C)O)CC1 (stereo not drawn) |  | -0.067% (inactive)
6 | CCCCCCCC/C=C\CCCCCCCC(=O)O | inactive | 
7 | CCCCC(CC)COC(=O)CC(C(=O)OCC(CC)CCCC)S(=O)(=O)O (stereo not drawn) |  | -5.01% (inactive)
8 | C[C@H]1C[C@H]2[C@@H]3CCC4=CC(=O)C=C[C@]4(C)[C@@]3(F)[C@@H](O)C[C@]2(C)[C@@]1(O)C(=O)CO |  | -0.0549% (inactive)
9 | CCOC(C)=O |  | -1.65% (inactive)
10 | Nc1ccn([C@H]2CS[C@@H](CO)O2)c(=O)n1 |  | -0.914% (inactive)
11 | CC1=C2[C@@H]([C@H](C)CC[C@H]2/C=C(\C)C(=O)O)[C@H](O)C1 |  | -0.751% (inactive)
12 | IC(I)I | inactive | 
13 | O=S(=O)(O)O | inactive | 
14 | CC(C)=O |  | -2.41% (inactive)
15 | O=CCCCC=O |  | 1.52% (inactive)
16 | CCCCCCCC(=O)O | inactive | 
17 | O=C(O)CCC(=O)C(=O)O |  | -1.57% (inactive)
18 | Cc1ccccc1 | inactive | 
